mIDH1 inhibitor: qHTS for Inhibitors of mutant isocitrate dehydrogenase 1 (IDH1): qHTS; Isocitrate dehydrogenase [NADP] cytoplasmic (Homo sapiens), O75874; IDH1-R132H enzyme, NADPH consumption, diaphorase/resazurin fluorescence; Potency, µM (top dose mostly 76.6 µM), usual class: inhibitors; 0.093% of 390,000 active; note: nearly all actives have a fitted effect of over 65% in size
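IDH1-R132H (0.5 ug/mL dispensed) in pH 7.5 Tris buffer was preincubated 30 min with compound, then given a substrate mix of 0.016 mM NADPH and 2 mM alpha-KG for 80 min at room temperature; remaining NADPH was read by diaphorase/resazurin fluorescence.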
Anesthetic bind: qHTS Assay for Identification of Novel General Anesthetics | 0.074% of 350,000 active | Potency, µM (titrated, usually from 77.5 µM), most hits filed as inhibitors | apoferritin/1-aminoanthracene competitive binding, fluorescence; note: nearly all actives have a fitted effect of over 20% in size
Target sequence (P02791 2-175 limits assumed): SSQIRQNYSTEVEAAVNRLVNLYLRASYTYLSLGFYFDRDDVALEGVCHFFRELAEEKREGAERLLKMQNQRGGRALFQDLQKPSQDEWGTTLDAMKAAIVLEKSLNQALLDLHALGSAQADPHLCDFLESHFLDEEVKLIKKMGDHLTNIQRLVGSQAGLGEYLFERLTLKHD
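Steps: apoferritin (10 uM) was premixed with half-saturated 1-AMA in PBS, compounds were pin-transferred, plates stood 10 min at room temperature, fluorescence was read at 380/535 nm, and curves were fitted with a Hill equation.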
ERG Ets-DNA blk: qHTS for Small Molecule Inhibitors of the ERG Ets/DNA interaction | AID 624246, 2012 | Transcriptional regulator ERG (Homo sapiens), P11308 | 0.028% of 370,000 active | fluorescence polarization, His-ERG Ets domain / labelled DNA | Potency, µM (highest dose often 76.9 µM), most hits filed as inhibitors; active = well fitted inhibition curve with a large enough effect in the polarisation, with a control signal flat; inconclusive = small, poorly fitted or top-dose-only effect, or effect the other way, or a change in a side signal; inactive = no such curve, though single readings can be large or run the other way; the % refers to the polarisation;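 note: polarization taken with two DNA probes labelled with fluorescein and Texas red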
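His-tagged ERG Ets domain (1 uM in the protein solution; 300mM KCl, 50mM Tris-HCl, 1mM EDTA, 1mM DTT, pH 7.5) received compound, then a probe mix of 5 nM fluorescein-DNA and 100nM Texas-615-DNA. Fluorescence polarization was read for both dyes.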
TSG101-PTAP inh: qHTS Assay for Iinhibitors of HIV-1 Budding by Blocking the Interaction of PTAP/TSG101; Tumor susceptibility gene 101 protein (Homo sapiens), Q99816; 340,000 tested, under 10 active; AID 493005, 2010; Fluorescence polarization, FITC-PTAP peptide / Tsg101 binding; Potency, µM (series often up to 115 µM), most hits filed as inhibitors; active = well fitted inhibition curve with a large enough effect in the main read-out, with a control signal flat, not every such curve was filed as active; inconclusive = small, poorly fitted or top-dose-only effect, or effect the other way, or a change in a side signal; inactive = no such curve, though single readings can be large or run the other way
Target sequence (Q99816 whole entry, looked up): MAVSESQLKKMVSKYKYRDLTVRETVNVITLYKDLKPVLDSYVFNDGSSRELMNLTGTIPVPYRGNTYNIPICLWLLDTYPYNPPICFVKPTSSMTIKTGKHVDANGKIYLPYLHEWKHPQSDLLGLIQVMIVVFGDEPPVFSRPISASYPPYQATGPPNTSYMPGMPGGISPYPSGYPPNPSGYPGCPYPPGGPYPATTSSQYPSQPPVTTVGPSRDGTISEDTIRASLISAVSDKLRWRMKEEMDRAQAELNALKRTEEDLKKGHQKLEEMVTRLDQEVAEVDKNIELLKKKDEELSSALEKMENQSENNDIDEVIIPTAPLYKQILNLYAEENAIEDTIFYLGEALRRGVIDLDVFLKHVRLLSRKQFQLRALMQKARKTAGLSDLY
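FP read-out: FITC-PTAP peptide, 50 nM final, binding Tsg101 binding domain, 10 uM final; 20 min, r.t.; 10 mM HEPES pH 7.5, 0.15 M NaCl, 0.01% Tween 20, 3 mM EDTA, 0.1 mM TCEP.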
IDH1 autofl: qHTS for Inhibitors of mutant isocitrate dehydrogenase 1 (IDH1): Cherrypicks Autofluorescence Interference. shares compounds with mIDH1 inhibitor. Resorufin detection reagent fluorescence interference, cell-free. inhibition of signal, % at 51.2 µM. 750 tested, under 10 active. AID 623980, 2012
WT IDH1 inh: qHTS for Inhibitors of mutant isocitrate dehydrogenase 1 (IDH1): Cherrypicks in WT IDH1; WT IDH1 enzyme, NADPH diaphorase/resazurin fluorescence; Potency, µM (titrated, usually from 115 µM), hits mostly inhibitors; AID 623995, 2012; shares compounds with mIDH1 inhibitor; 9% of 750 active; note: nearly all actives have a fitted effect of over 55% in size
IDH1 R132H conf: qHTS for Inhibitors of mutant isocitrate dehydrogenase 1 (IDH1): Confirmation of Cherrypicks | shares compounds with mIDH1 inhibitor | IDH1 R132H enzyme, NADPH diaphorase/resazurin fluorescence | Potency, µM (titrated, usually from 76.6 µM), usual class: inhibitors | 83% of 750 active | AID 624002, 2012; note: nearly all actives have a fitted effect of over 50% in size
Hits are given with their value; n = inactive; u = inconclusive; x = no result given; ! = repeats disagree. An excerpt weighted towards active compounds, which were near 0.18% of everything screened. Unless noted, calls come from the whole dose curve; as a rule, active = well fitted curve in the direction sought with a large enough effect; inconclusive = small, poorly fitted or top-dose-only effect, or another doubt; inactive = no such curve, though single readings can be large; an effect the other way counts as inactive or inconclusive.

SMILES | mIDH1 inhibitor | Anesthetic bind | ERG Ets-DNA blk | TSG101-PTAP inh | others
COC(=O)c1c(NC(=O)c2c(-c3ccccc3Cl)noc2C)sc2c1CCC2 | n | n | n | n
CC(=O)c1cc2c(cc1NC(=O)Cn1nc(-c3ccc(C)cc3)ccc1=O)OCO2 | n | n | n | n
CC(C)(C)c1ccc(C(=O)Nc2nonc2-c2nc3ccccc3[nH]2)cc1 | n | n | n | n
O=C(CCC(=O)c1cccs1)OCC(=O)c1ccc(Cl)s1 | n | 28.2µM | n | n
CCn1c2ccccc2c2cc(NC(=O)CSc3nnc(-c4cccc(OC)c4)n3N)ccc21 | n | n | n | n
S=C(Nc1cccc2ccccc12)Nc1cccc2ccccc12 | n | x | n | n
CCc1ccc(CNC(=O)Cn2nc(-c3ccccc3)ccc2=O)cc1 | n | 11.2µM | n | n
O=C(COC(=O)c1ccccc1O)NC12CC3CC(CC(C3)C1)C2 | n | x | x | n
O=C(CCC(=O)c1cccs1)OCC(=O)c1ccc(F)cc1 | n | x | n | n
O=C(COc1ncnc2sccc12)NC1CCCc2ccccc21 (centres undefined) | n | n | n | n
Cn1cccc1C(=O)NC(=O)COC(=O)c1ccc(S(C)(=O)=O)c([N+](=O)[O-])c1 | n | x | n | n
CS(=O)(=O)c1ccc(C(=O)OCC(=O)NC23CC4CC(CC(C4)C2)C3)cc1[N+](=O)[O-] | 31.6µM | n | n | n
Cc1ccc(SCCNC(=O)CN2C(=O)c3ccccc3S2(=O)=O)cc1 | n | u | n | n
Cc1ccc(C)c(-c2ccc(=O)n(Cc3c(F)cccc3Cl)n2)c1 | n | 44.7µM! | n | n
COc1cccc(/C=C2\C(=O)C(=O)c3ccccc32)c1 | n | n | n | n
CC1Cc2ccccc2N1C(=O)CSc1ccccc1 (centres undefined) | n | 6.31µM | n | n
Cc1ccc(OCC(=O)N(C)CC(=O)Nc2ccc(F)c(F)c2F)cc1 | n | x | n | n
COc1ccc(C2CC(=O)C(CS(=O)(=O)c3ccccc3)C(=O)C2)cc1 (centres undefined) | n | 31.6µM | n | n
N#Cc1ccc(NC(=O)COC(=O)CNC(=O)C2CCCCC2)cc1 | n | 8.91µM | n | n
CCOc1ccc(N(CC(=O)Nc2ccc3c(c2)OCO3)S(=O)(=O)c2ccccc2)cc1 | n | n | n | x
O=S(=O)(NCCC1=CCCCC1)c1cccc2nsnc12 | n | 8.91µM | n | n
Cc1ccc2nc(NC(=O)C3CCN(S(=O)(=O)c4cnc[nH]4)CC3)sc2c1 | n | n | n | n
CCn1nc(C)cc1C(=O)N1CCCC(N2CCN(c3ccccc3OC)CC2)C1 (centres undefined) | n | x | n | n
Cc1cnc(C(=O)OCC(=O)NC23CC4CC(CC(C4)C2)C3)cn1 | n | 10µM | n | n
CC(NC(=O)Cn1nc(C(=O)O)c2ccccc2c1=O)c1ccccc1 (centres undefined) | n | n | n | n
SMILES | mIDH1 inhibitor | Anesthetic bind | ERG Ets-DNA blk | TSG101-PTAP inh | others
CCN1CCN(S(=O)(=O)c2ccc(Cl)c(C(=O)NC3CCCC3)c2)CC1 | n | x | n | n
Cc1cc(SCC(=O)N/N=C/c2ccc(O)c(O)c2)c(C)cc1Br | n | 22.4µM | n | n
O=C(O)Cn1nc(-c2ccccc2)ccc1=O | n | n | n | n
COc1ccccc1NC(=O)Cn1nc(-c2ccc3c(c2)OCCO3)ccc1=O | n | 11.2µM | n | n
S=C1Cc2ccccc2N1 | 36.9µM | n | n | n
CC(NC(=O)Cn1nc(-c2ccccc2)c2ccccc2c1=O)c1ccccc1 (centres undefined) | n | 14.1µM | n | n
Cc1ccc(NC(=O)Cn2nc(-c3ccccc3Cl)ccc2=O)c(Br)c1 | n | 10µM | n | n
Cc1ccc(-c2ccc(=O)n(CC(=O)NCc3ccco3)n2)cc1 | n | 8.91µM | n | n
O=C(CCNS(=O)(=O)c1cccc2nsnc12)NCCC1=CCCCC1 | n | n | n | n
CC(=O)Nc1ccc(-c2csc(NC(=O)C3CC(=O)N(c4ccc5c(c4)OCCO5)C3)n2)cc1 (centres undefined) | n | n | 22.4µM | n
Cc1ccc(NS(=O)(=O)c2cc3[nH]c(=O)c(=O)[nH]c3cc2C)c(C)c1 | n | n | n | n
S=C1Nc2ccccc2CS1 | n | x | x | x
Cc1ccc(-c2ccc(=O)n(CC(=O)Nc3ccc(C)cc3Cl)n2)cc1 | n | 10µM | n | x
COc1ccc(N2C(=O)NC3CC2(C)Oc2ccccc23)cc1OC (centres undefined) | n | n | n | n
S=C(Nc1cccc2ccccc12)NC1CCCCC1 | u | u | n | n | IDH1 autofl=n;WT IDH1 inh=u;IDH1 R132H conf=n
O=C(COC(=O)c1ccccn1)NC12CC3CC(CC(C3)C1)C2 | n | 7.94µM | n | n
COc1ccc(/C=N/NC(=O)CN2CCCC2)cc1 | n | n | n | n
Cc1ccc(C)c(OCCn2cc(C(=O)O)c3ccccc32)c1 | 32.9µM | n | n | n
Cc1ccccc1C(=O)Nc1ccnc(-c2ccncc2)n1 | n | n | n | n
N#Cc1ccc(NC(=O)COC(=O)C2CCC2)cc1 | n | x | x | x
O=C(Nc1cnn(Cc2ccccc2)c1)NC12CC3CC(CC(C3)C1)C2 | n | 15.8µM | n | n
CC(C)(C)c1ccc(OCC(=O)Nc2cccc(S(=O)(=O)NC3=NCCCCC3)c2)cc1 | n | x | u | n
Cc1c(Br)ccc(NC(=O)Cn2nc(-c3cccs3)ccc2=O)c1C | n | u | n | n
CCOC(=O)c1[nH]nc(C(=O)c2ccc(Br)cc2)c1O | n | n | n | n
O=C(CSc1nc(-c2ccc(F)cc2)cs1)NC(=O)NCc1ccco1 | n | u | n | n
O=C(Cn1nc(-c2ccccc2)ccc1=O)NCc1ccc(F)cc1Cl | n | 11.2µM | n | x
Cc1ccc(/C=C/C(=O)Nc2ccc(S(=O)(=O)Nc3onc(C)c3C)cc2)cc1 | n | n | 28.2µM | u
CC(=O)c1cn(CCOc2cc(C)ccc2C)c2ccccc12 | n | n | n | n
